We go through 13 compounds from the supplement of paper PMC7156485.

Structures are written as SMILES. ± gives the standard deviation of the averaged measurements.
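Note: TDF denotes transformed human dermal fibroblasts of mesenchymal origin.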

This test concerns HCC1569. Kind of test: cell number relative to DMSO (% of DMSO); higher = more cells (less growth inhibition / toxicity). As to conditions: concentration: 10 µM; 24 h. The method, boiled down:
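Compounds were applied at 10 µM for 24 h at 37 °C, in triplicate, to HCC1569 and TDF cells. The cells were then fixed and stained for H1.0, and nuclei were counterstained with DAPI. Nuclear H1.0 intensity or cell number is reported relative to the plate control as a percent, taking the median of replicates. Smoothing for positional effects was applied to HCC1569 values only.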
`CC1OC(n2cc(F)c(=O)[nH]c2=O)C(O)C1O` (stereo not drawn) [Doxifluridine] gave a cell number of 88.3.
Turning to `CC1=NN(c2ccccc2)C(=O)C1`, the cell number amounted to 101.
Take `CCCCCCCCOC(=O)C=Cc1ccc(O)c(O)c1` [n-Octyl caffeate]: the cell number is 54.1.
As for `Cl.O=C(OCCN1CCOCC1)C1(c2ccccc2)CCCCC1`, the figure is 99.8; as for `CON(C)C(=O)[C@H](O)[C@H](Cc1ccccc1)NC(=O)c1cc2cc(Cl)ccc2[nH]1`, 103; as for `O=C(C=Cc1ccc(O)c(O)c1)c1ccc(OC2OC(CO)C(O)C(O)C2O)c(O)c1O` (stereo not drawn) [Marein], 99.4.
`CCCCC(C)(C)C(O)C=CC1C(O)CC(=O)C1CC=CCCCC(=O)O` (stereo not drawn) [16,16-Dimethyl-prostaglandin E2] came in with a cell number of 100.
The compound `CC(=O)Oc1ccccc1C(=O)Nc1ncc([N+](=O)[O-])s1` [2-{[(5-nitro-1,3-thiazol-2-yl)amino]carbonyl}phenyl acetate] showed a cell number of 89.4.
The same measure for `CN1CCCCC1CCN1c2ccccc2Sc2ccc(S(C)=O)cc21.O=S(=O)(O)c1ccccc1` (stereo not drawn) [Mesoridazine besylate]: 103.
The same measure for `CN(C)[C@@H](CCOc1cccc2ccccc12)c1ccccc1.Cl`: 90.3.
As for `NC(CCC(=O)NC(CS)C(=O)NCC(=O)O)C(=O)O` (stereo not drawn) [Glutathione], the figure is 101; as for `O=c1cc(-c2ccccc2)oc2cc(O)c(O)c(O)c12` [Baicalein], 98.9 ± 2.6; as for `CC1COc2c(C3(N)CC3)c(F)cc3c(=O)c(C(=O)O)cn1c23` (stereo not drawn) [Pazufloxacin], 104.
